The list is not random: actives were taken first. Their share in the collection is about 21%.
Pf growth 48h = inhibits P. falciparum growth in the first generation, 48 h | AID 504832 | P. falciparum luciferase growth in erythrocytes, 48 h | 310,000 compounds, 5.9% hits | Potency, µM (series often up to 28.7 µM), without a hit: at the highest dose activity change, negative = inhibition, actives largely listed as inhibitors; also: potency is read from the fitted curve at half-maximal effect; % is scaled to controls: 0 for no effect and ±100 for the full control effect
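Growth was read as firefly luciferase luminescence after a 48 h, 37 C, 5% CO2 exposure of compounds to reporter-bearing P. falciparum cultures (0.1% parasitemia, 2% hematocrit final) in Albumax-supplemented RPMI 1640.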
CHX counter = counter-screen hit for Shiga toxin inhibitors, cycloheximide; cell reporter, cycloheximide protein synthesis inhibition counterscreen; max response, %; 300,000 compounds, 12% hits; in the data active = max response mostly above about 13%, no sharp cut-off; inactive = mostly below about 14%; also: read at 38.3 µM for the half of the compounds with a filed dose; 0% is about no effect
NS1 inh = inhibitors of influenza NS1 protein function; 270,000 compounds, 0.4% hits; AID 2326; Potency, µM (doses to about 46.1 µM), for inactives: at the top dose activity, positive = more growth; calls by dose curve; also: potency is read from the fitted curve at half-maximal effect; actives are rising curves; nearly all actives have a fitted effect of over 50% in size
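Read-out: OD600 growth recovery of NS1-expressing budding yeast. Cells grown overnight at 30C in -URA glucose medium, washed, resuspended and diluted 1:100 in 2% galactose assay medium, pH 6.0. Same strain lacking NS1 served as positive control.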
Shiga toxin inh = blocks Shiga toxin action in Vero cells | Vero cells, Shiga toxin protein synthesis inhibition reporter | 290,000 compounds, 9.2% hits | inhibition, % at 38.7 µM; in the data active = inhibition mostly above about 28%, no sharp cut-off; inactive = mostly below about 43%; also: 0% is about no effect
SARS PLP yeast = SARS-CoV PLP inhibition in yeast; Potency, µM (series often up to 32.9 µM), for inactives: at the highest dose activity, positive = growth rescue, hits mostly activators; 330,000 compounds, 0.19% hits; S. cerevisiae expressing SARS-CoV PLpro, growth rescue; calls by dose curve; also: potency is read from the fitted curve at half-maximal effect; 0% is about no effect; nearly all actives have a fitted effect of over 55% in size
Pf growth 96h = P. falciparum growth inhibition at 96 hour, primary screen for plastid delayed-death inhibitors | P. falciparum luciferase reporter growth, 96 h | Potency, µM (top dose mostly 28.7 µM), without a hit: top-dose activity change, negative = inhibition, actives largely listed as inhibitors | 320,000 compounds, 6.9% hits; also: potency is read from the fitted curve at half-maximal effect; % is scaled to controls: 0 for no effect and ±100 for the full control effect
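Two parasite generations (96 h, 37 C, 5% CO2) of compound exposure in infected erythrocytes (0.05% parasitemia, 2% hematocrit). Luciferase-reporter P. falciparum; decreased luminescence indicates inhibited growth, aimed at apicoplast-acting delayed death.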
* marks the source's active call; other numbers are inactive results; ? = inconclusive; . = not tested or not shown; + = active, no number; [ ] = remark or other dose. Unless noted, calls follow the shape of the dose curve; as a rule, active = well fitted inhibition curve with a large enough effect; inconclusive = small, poorly fitted or top-dose-only effect, or another doubt; inactive = no such curve, though single readings can be large or run the other way.

SMILES	Pf growth 48h	CHX counter	NS1 inh	Shiga toxin inh	SARS PLP yeast	Pf growth 96h
O=C(Nc1ccc(O)c2c(=O)cc(-c3ccccc3Cl)oc12)c1cc(Cl)cc(Cl)c1	.	-2	.	-6	.	.
O=C1CN(C(=O)CSc2ccccn2)c2ccccc2N1	.	.	.	.	2%	.
CCOC(=O)C(=CNc1cscc1S(=O)(=O)C(C)C)C(=O)OCC	?	-4	1%	1	1%	?
CCCCCCCCNC(=O)/C(C#N)=C/c1ccc2c(c1)OCCO2	3%	2	10%	15	14%	24%
CSc1nc2ccc(NC(=O)c3ccc(F)c(F)c3)cc2s1	70%	39*	.	41*	-1%	87%
COc1ccc(/C=C2\CCc3ccccc3C2=O)cc1Cn1cccn1	.	41*	-58%	69*	-21%	0%
CCc1cc2c(=O)[nH]c(N3CCCC3)nc2s1	92%	28*	-1%	+	9%	88%
CCN(Cc1ccncc1)C(=O)CC1C(=O)NCCN1Cc1ccc(F)c(F)c1 (stereo not given)	0%	0	-7%	-7	1%	?
Cc1ccc([C@@H]2[C@@H]3C(=O)N(C)C(=O)[C@@H]3[C@]3(C)C(=O)N(CCO)CC(=O)N23)o1	37%	-2	-10%	-3	-2%	59%
CCn1nc(C)c(/C=C2\CCCC3=C2OC(N)=C(C#N)C3c2c(C)nn(CC)c2C)c1C (stereo not given)	10µM*	-1	5%	-19	1%	33%
CS(=O)(=O)Nc1ccc(C(=O)Nc2cccc([N+](=O)[O-])c2)cc1	24%	8	.	-5	1%	75%
COc1ccc(-c2csc(NC(=O)c3ccccc3NS(=O)(=O)c3ccc(F)c(F)c3)n2)cc1	1.9µM*	-3	0%	2	-4%	?
CCCn1cc(NC(=O)c2cc(-c3ccccc3)on2)cn1	.	35*	-152%	68*	-16%	73%
COc1cc(OC)cc(-c2nc(-c3ccc(Br)cc3)no2)c1	21%	7	7%	7	6%	?
O=C(NCCc1ccncc1)c1ccc2nc(Cc3cccc(Cl)c3)oc2c1	10%	0	-29%	-10	-1%	-44%
Cc1cccc(OCC(=O)N2CCC(c3ccccc3)C2)c1 (stereo not given)	100%	30*	-8%	79*	-3%	?
O=C(CN1C(=O)CCSc2ccccc21)Nc1ccccc1	-5%	-1	-8%	14	-1%	-11%
Cc1ccc(S(=O)(=O)N(C)CC(=O)Nc2cccnc2)cc1	?	1	11%	-5	-1%	21%
CCc1ccc(NC(=O)N(CCN2CCOCC2)Cc2ccc3c(c2)CCCN3CC)cc1	.	25*	-8%	37	?	?
C=CC[C@H](CC(=O)N[C@H](CO)Cc1ccccc1)C(=O)N[C@@H](COC(=O)[C@@H](CC=C)Cc1ccc(F)cc1)Cc1c[nH]c2ccccc12	.	.	.	.	-6%	.
Cc1ccc2c(=O)[nH]c(Cc3ccccc3C(=O)O)nc2c1	5%	-4	-12%	-10	-1%	77%
Fc1ccc(OCc2nnc(-c3ccccc3Br)o2)c(Cl)c1	-8%	15*	-14%	109*	-7%	?
COc1ccc(OC)c(-c2cc(C(=O)Nc3c(C)nn(Cc4ccc(Cl)cc4)c3C)no2)c1	?	-1	-77%	41	-31%	-20%
Cc1cc(Br)c(NC(=O)c2c(-c3c(Cl)cccc3Cl)noc2C)c(Br)c1	10µM*	1	4%	-2	-2%	5.9µM*
c1ccc(-c2cnc(-c3ccc(-c4ncc(-c5ccccc5)o4)cc3)o2)cc1	.	.	-8%	.	.	.
SMILES	Pf growth 48h	CHX counter	NS1 inh	Shiga toxin inh	SARS PLP yeast	Pf growth 96h
Cc1ccc(N(C(=O)c2csnn2)C(C(=O)NC2CCCCC2)c2cccnc2)cc1 (stereo not given)	-6%	-6	2%	-7	-1%	-2%
O=C(c1ccc(COc2ccccc2Cl)o1)N1CCCC1	-4%	16*	-135%	24	-10%	?
CCOC(=O)Cc1ncccc1C(=O)Nc1ccc(Oc2ccccc2)cc1	8.3µM*	5	.	3	-2%	12µM*
O=C(NC(Cc1c[nH]c2ccccc12)c1nnc2n1CCCCC2)c1ccccc1 (stereo not given)	15%	-1	1%	-16	3%	41%
Cc1ccccc1-c1nnc(SCC(=O)Nc2cccc(C)c2C)o1	60%	-3	-10%	12	10%	.
O=C(O)CC/C(=N\Nc1ccccc1[N+](=O)[O-])c1cccs1	42%	47*	-31%	58*	2%	0%
O=C(CC(CC(=O)c1ccccc1)c1ccccc1)c1ccccc1	-8%	10	-7%	7	-1%	1%
COc1ccc(NC(=O)N2CCc3ccccc32)cc1	126%	29*	-47%	38	-15%	.
COc1ccc(NS(=O)(=O)c2ccc(NC(=O)c3ccc(N(C)S(C)(=O)=O)cc3)cc2)c(OC)c1	?	-3	12%	-9	8%	-18%
C=CCn1c(=O)c2ccccc2n2c(SCc3nc4ccccc4s3)nnc12	140%	45*	-9%	131*	15%	.
CCOc1ccc(C(=O)NNC(=O)C2CC(=O)N(c3ccc(C)cc3)C2)cc1 (stereo not given)	0%	.	.	.	2%	10%
COC(=O)C1Cc2ccccc2CN1S(=O)(=O)c1ccc(F)cc1 (stereo not given)	-8%	-1	-6%	15	-2%	1.3µM*
Fc1ccc(CSc2nc3ncc(Br)cc3[nH]2)cc1	.	-3	0%	-13	3%	9.3µM*
COc1ccc(N(CC(=O)NCC2CCCO2)C(=O)CCC(=O)Nc2cc(C)on2)cc1OC (stereo not given)	15%	-7	2%	-13	2%	-24%
C/C(=N/NC(=O)CCc1ccccc1)c1ccc2c(c1)OCO2	7%	9	-3%	-2	0%	?
CCc1ccccc1S(=O)(=O)Cc1ccc(C(=O)N2CCN(c3ccccn3)CC2)o1	.	-2	-19%	3	2%	9.3µM*
COc1cccc(C(=O)COc2cccc(NC(=O)c3ccco3)c2)c1	0%	5	-3%	15	-1%	-4%
COc1ccc2c(CC(=O)Nc3ccc(OC)nc3)coc2c1	-13%	8	.	-7	-1%	-7%
CCOC(=O)c1sc(NS(=O)(=O)c2ccccc2Cl)nc1C	-10%	-1	17%	-9	9%	.
C/C=C(/C)C(=O)O[C@@H]1c2c(ccc3ccc(=O)oc23)O[C@@H]1C(C)(C)OC(C)=O	-34%	-3	12%	-13	-5%	5.9µM*
C=CCOc1ccccc1CNc1cccc(F)c1	-2%	-1	7%	-9	7%	10µM*
Cc1ccc(S(=O)(=O)N(C)C)cc1NC(=O)CCNC(=O)c1ccccc1Cl	10%	3	7%	-15	19%	39%
O=C(N/N=C/c1cnc(N2CCOCC2)s1)c1ccccc1	39%	20*	1%	37	2%	-6%
